Pf Dd2 inh: qHTS Primary assay for Inhibitors of Plasmodium falciparum Dd2 growth in vitro | P. falciparum Dd2 growth, SYBR Green, 72 h | Potency, µM (titrated, usually from 28.9 µM), actives largely listed as inhibitors | 120,000 tested, 4.3% active | AID 1347417, 2020; active = well fitted inhibition curve with a large enough effect; note: nearly all actives have a fitted effect of over 65% in size
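Readout: SYBR Green fluorescence, 485 nm excitation, 535 nm emission, after ~16 h lysis at 37C. Before that, Dd2-infected red cells (2.5% hematocrit) grew 72 h with compound, 29 uM top final concentration.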
Each line names hits and unclear results; the compound was inactive in the other large screens. The entries come from a sample that favours hits as a whole.

O=c1n(-c2ccc(F)cc2F)nc2n1CCN(Cc1cccc3ccccc13)C2	none
Cc1ncc(CO)c2c1Oc1nc(-c3ccccc3)nc(SCC(=O)Nc3cccc(C(F)(F)F)c3)c1C2	none
c1ccc2ncc(CN3CC[C@H](c4nc5ccccc5[nH]4)C3)cc2c1	Pf Dd2 inh 11.2µM
CC(=O)N1CC2(CCCN(CC3CCCCC3)C2)Cc2ccccc21 (stereo unspecified)	Pf Dd2 inh 10µM
CC(C)c1ccc(NC(=O)c2ccc(F)c(S(=O)(=O)N3CCN(c4ccccc4F)CC3)c2)cc1	none
COc1ccc(C(=O)N2[C@H]3CC[C@@H]2c2cnc(C)nc2C3)cc1OC	none
O=C1CCCCC(C(=O)N2CC=C(c3ccccc3)CC2)N1 (stereo unspecified)	none
CC1=C[C@@H](CNC(=O)c2ccco2)[C@H](C(C)C)C[C@H]1CC(=O)N(C)Cc1ccccc1	none
Cn1cc(CC(=O)N2CCCc3ncc(C(=O)Nc4cccc(Cl)c4)cc32)c2ccccc21	Pf Dd2 inh 4.47µM
Nc1cnc(-c2cccnc2)nc1	none
CCc1ccccc1NC(=O)N(C)CC1CCOCC1	none
CS(=O)(=O)N1CC(F)(F)C[C@H]1c1nc(-c2ccncc2)no1	none
COc1ccc(C(=O)N2C[C@@H]3C[C@H](C2)c2c(-c4cccs4)ccc(=O)n2C3)cc1	none
CCCc1ccc(S(=O)(=O)N2CCC(n3cnnc3C)CC2)cc1	none
O=C1NCCOCCCN(S(=O)(=O)c2ccc3c(c2)CCC3)[C@H]2CCCC[C@@H]12	none
CN(C)C[C@H]1O[C@H](Cc2cc(CN3CCOCC3)on2)CC[C@@H]1O	none
Cc1cccc(CN2CCOCCNC(=O)[C@H]3CCCC[C@H]32)c1	none
O=[S+]([O-])(c1ccccc1)N1CC2(COCCN(Cc3ccncc3)C2)C1	none
CCC(=O)N1CCN(C2CCN(Cc3cccnc3)C2=O)CC1 (stereo unspecified)	none
O=C(O)Cn1c(-c2cccs2)cc2cc(Cl)ccc21	none
COc1ccc(C(=O)N2CCCC(n3cc(-c4nc(C5CC5)no4)nn3)C2)cc1F (stereo unspecified)	none
CCN1CCN(CC(O)COc2cccc(CNCCc3cccc(C)n3)c2)CC1 (stereo unspecified)	none
COc1ccc(Br)cc1CNC(=O)c1ccc2c(c1)N(Cc1ccc(C)cc1)CCS2	none
O=C1Nc2ccccc2CC12CCN(Cc1cccc3ccccc13)CC2	none
CCCN1CCN(C(=O)c2ccc3c(c2)n(Cc2ccc(F)cc2)c(=O)c2ccnn23)CC1	none
COc1cccc(CSc2nc(-c3ccccc3OC)nc3c2Cc2c(CO)cnc(C)c2O3)c1	Pf Dd2 inh 5µM
COc1ccc(CNc2nc3c(S(=O)(=O)c4ccccc4)nnn3c3ccc(Cl)cc23)cc1	none
O=C(NCc1cccs1)C1CCc2nc(N3CCN(C(=O)C4CCC4)CC3)sc2C1 (stereo unspecified)	Pf Dd2 inh 5µM
CCCCOc1ccc(C(=O)N2CCC[C@H]2c2nc(-c3ccccc3Cl)no2)cc1	none
CNC(=O)N1CCC(C2CCN(C(=O)CCC3CCCC3)C2)CC1 (stereo unspecified)	none
O=S(=O)(c1ccc(C(F)(F)F)cc1)N1CCCC1c1nncn1Cc1ccncc1 (stereo unspecified)	none
CC(C)OCCCNc1ncnc2sc3c(c12)CCCC3	none
CC(=O)N1c2ccc(S(=O)(=O)NCC3CCC(C(=O)Nc4ccc(C)c(C)c4)CC3)cc2CC1C (stereo unspecified)	none
COC[C@@H]1CN(C(=O)c2ccccc2OC)C[C@H]1c1ccccn1	none
COCc1ccc(CN[C@H]2C[C@@H](Cc3cc(CN4CCCCC4)on3)C2(C)C)o1	Pf Dd2 inh 11µM
COC1CCC12CCN(C(=O)COc1ccccc1)CC2 (stereo unspecified)	none
CC(=O)N1Cc2ccccc2CC2(CCCN(C)C2)C1 (stereo unspecified)	none
CCOc1cccc(CN(C)C2CCc3nn(CC4CC4)c(=O)n3CC2)c1 (stereo unspecified)	none
CCc1cccc(C)c1Nc1c(-c2ccc(F)cc2)nc2sccn12	none
N#Cc1ccc(CN2CCCCCCNC(=O)[C@@H]3C[C@@H](C(=O)N4CCc5ccccc5C4)C[C@@H]32)cc1	Pf Dd2 inh 2.82µM
CN1CCN(CCC(=O)Nc2ccc(Cl)cc2)CC1	none
CN1C(=O)C(c2ccccc2)CC12CCN(CCC(=O)O)CC2 (stereo unspecified)	Pf Dd2 inh 10µM
COc1ccc(C(=O)Nc2ccc(S(=O)(=O)N(Cc3ccccc3)c3ccccc3)cc2)cc1	none
O=S(=O)(N[C@H]1[C@H](O)[C@H](O)C[C@@H]1c1ccccc1)c1ccc(C(F)(F)F)cc1	none
COc1ccc(C(=O)N[C@H]2CO[C@H]3[C@@H]2OC[C@H]3OC(=O)Nc2ccccc2)cc1	none
Cc1nn2c(c1-c1ccccc1[S+](C)(=O)[O-])N(C(=O)c1cccc(O)c1)CCC2	none
O=C(c1ccc(C(F)(F)F)cc1)N1CCC2(CC(c3cccnc3)=NO2)C1 (stereo unspecified)	none
CN(Cc1ccccc1)Cc1cc(C[C@@H]2CC[C@H](O)[C@@H](CN)O2)no1	none
Cc1ccc(-n2ncc(C(=O)NCCCN3CCCCC3)c2C2CCN(C(=O)OC(C)(C)C)CC2)cc1	Pf Dd2 inh 10µM
Cc1ccccc1C(=O)N(C)Cc1ccccc1C(F)(F)F	none
Cc1ccc(C(=O)N2CC[C@@H]3COCCN(C)[C@@H]3C2)s1	none
COc1ccc(Cl)cc1-n1c(/C=C/c2cccc3ccccc23)nc2ccccc2c1=O	none
CC(C)C(=O)N1CCC(N2C(=O)C3(CCCC3)C2c2ccccc2)CC1 (stereo unspecified)	none
CCCOc1ccc(C(=O)NCC(c2ccc(OC)cc2)N2CCCCC2)cc1 (stereo unspecified)	none
COc1ccc(NC(=O)C(c2ccc(C)cc2)N(C)C(=O)/C=C\c2ccc3c(c2)OCO3)cc1 (stereo unspecified)	none
COc1ccc(N2CC(C(=O)N3CCC(C(=O)N4CCCC4)C3)NC2=O)cc1 (stereo unspecified)	none
COc1ccc(-c2cc3ccc(O)c(CN4CCCCC4C)c3oc2=O)cc1OC (stereo unspecified)	Pf Dd2 inh 7.08µM
Cc1cc(C)c(NC(=O)Cn2c(=O)n(CC(=O)NCCc3ccccc3)c(=O)c3ccccc32)c(C)c1	none
Cc1oc(-c2ccc(C(F)(F)F)cc2)nc1CN(C)C(C)c1cccs1 (stereo unspecified)	none
CCC(C(=O)Nc1ccc2c(c1)CN(Cc1ccccc1OC)C(=O)C(C)O2)c1ccccc1 (stereo unspecified)	Pf Dd2 inh 2.5µM
COc1ccc(Cl)cc1NC(=O)CN1C(=O)NC2(CCCCC2)C1=O	none
C[C@@H](NS(=O)(=O)c1ccc(Cl)cc1)c1onc(-c2cccnc2)c1C(=O)O	none
CC(=O)N1CCCCC12Cc1ccccc1NC2=O (stereo unspecified)	none
COc1ccc(OC)c(NC(=O)CSc2c3c(nc4cc(Cl)ccc24)CCCC3)c1	Pf Dd2 inh 8.9µM
CCc1cccc(-n2c(=O)c3cccnc3n2CC(=O)NCc2ccccc2)c1	Pf Dd2 inh 1µM
